# Source: PubChem BioAssay
# DT40 TDP1 CPT: DT40-hTDP1 cell growth loss with CPT; Potency, µM (highest dose often 46.2 µM), for the others: at the top dose activity change, negative = growth inhibition, hits mostly inhibitors; AID 686979; chicken DT40 Tdp1-/-;hTDP1 cells + 20 nM CPT, ATP luminescence, 48 h; hit rate 12% among 420,000; further: nearly all actives have a fitted effect of over 55% in size
#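 Chicken DT40 Tdp1-/- cells stably complemented with human TDP1 were seeded at 400 cells/well in medium containing 20 nM camptothecin, exposed to pin-transferred compounds, and grown at 37 °C for at least 48 hr. Viability was read as ATP luminescence.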
# VP16 counter: Gal4-VP16 reporter inhibition counter-screen; Potency, µM (titrated, usually from 53.6 µM), for the others: top-dose activity, negative = inhibition, actives largely listed as inhibitors; AID 2546; Drosophila S2 Gal4-VP16 UAS-luciferase, luminescence, 20 h; hit rate 3.5% among 310,000;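 further: Gal4-VP16 expression switched on by copper sulfate through the metallothionein promoter; nearly all actives have a fitted effect of over 50% in size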
# TDP1 cell noCPT: qHTS for Inhibitors of human tyrosyl-DNA phosphodiesterase 1 (TDP1): qHTS in cells in absence of CPT | DT40 Tdp1-/- hTDP1 cells, no CPT, ATP luminescence, 48 h | Potency, µM (series often up to 46.2 µM), for the others: at the highest dose activity change, negative = growth inhibition, usual class: inhibitors | hit rate 15% among 420,000 | AID 686978, 2013; further: nearly all actives have a fitted effect of over 55% in size
#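 Chicken DT40 Tdp1-/- cells complemented with human TDP1, screened without camptothecin (DMSO vehicle only), 400 cells/well. Compounds pin-transferred, cells incubated at 37 °C for at least 48 hr. Growth read as ATP-dependent luminescence (CellTiter-Glo, 30 min at RT).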
# RORgamma inh: blocks mouse ROR gamma transcriptional activity; P51450; Drosophila S2 Gal4-RORgamma UAS-luciferase reporter, 20 h; Potency, µM (top dose mostly 53.6 µM), inactives show top-dose activity change, negative = inhibition, most hits filed as inhibitors; hit rate 5.4% among 310,000; AID 2551; further: nearly all actives have a fitted effect of over 60% in size
# Target sequence (P51450 whole entry, looked up, the tested form may be a part): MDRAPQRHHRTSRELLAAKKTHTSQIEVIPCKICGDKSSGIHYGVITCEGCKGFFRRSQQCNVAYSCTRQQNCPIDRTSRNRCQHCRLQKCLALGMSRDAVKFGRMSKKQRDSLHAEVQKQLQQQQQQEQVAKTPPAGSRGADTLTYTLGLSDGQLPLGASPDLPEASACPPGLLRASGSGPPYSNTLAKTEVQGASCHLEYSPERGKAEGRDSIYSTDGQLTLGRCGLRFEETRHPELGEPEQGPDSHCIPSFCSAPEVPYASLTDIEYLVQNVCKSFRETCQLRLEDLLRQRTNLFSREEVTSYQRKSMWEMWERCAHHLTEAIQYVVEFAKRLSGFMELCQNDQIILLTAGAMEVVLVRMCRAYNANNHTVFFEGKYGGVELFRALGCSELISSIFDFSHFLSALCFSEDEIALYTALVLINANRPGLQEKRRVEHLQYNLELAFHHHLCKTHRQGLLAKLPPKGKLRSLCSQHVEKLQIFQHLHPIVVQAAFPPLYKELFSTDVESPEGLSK
#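 Compounds are pin-transferred onto Drosophila Schneider cells expressing a copper-inducible Gal4–ROR gamma transactivation domain fusion. After 1 hr, copper sulfate is added to 700 uM final; luciferase is read 20 hr later.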
# TDP1 inh: inhibitors of human tyrosyl-DNA phosphodiesterase TDP1; recombinant TDP1, AlphaScreen DNA substrate cleavage; hit rate 0.28% among 350,000; Q9NUW8; AID 485290; Potency, µM (doses to about 130 µM), for inactives: at the highest dose activity change, negative = inhibition, most hits filed as inhibitors; further: nearly all actives have a fitted effect of over 40% in size
#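 Tdp1 1 nM final; 15 min RT w/ cpd; substrate 15 nM, 5 min; beads 10 ug/ml, 10 min; AlphaScreen read. Neg ctrl: no enzyme.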
# Starred values were filed as active, the others as inactive; u = inconclusive; x = not tested or not shown; [ ] = another dose, or the depositor's remark. Most compounds without a hit are left out; they make up all but 19% or so of the library. The call rests on the fitted dose curve; in most records, active means well fitted curve in the direction sought with a large enough effect; inconclusive means small, poorly fitted or top-dose-only effect, or another doubt; inactive means no such curve, though single readings can be large; an effect the other way counts as inactive or inconclusive. On the % scale 0 is the no-effect control and ±100 the full control effect; potency means the concentration at half of the fitted maximal effect.
SMILES,DT40 TDP1 CPT,VP16 counter,TDP1 cell noCPT,RORgamma inh,TDP1 inh
COc1cccc2sc(=NC(=O)c3ccc(S(=O)(=O)N4CCCCC4)cc3)n(C)c12,-28.0%,x,-8.8%,x,7.1%
COc1ccc(-c2cc3nc(C)c(C)c(N4CCN(C(=O)c5ccoc5)CC4)n3n2)cc1,u,x,18.4µM*,x,x
CC(C)NC(=S)N/N=C/c1ccccc1[N+](=O)[O-],4.6%,5.62µM*,u,1.78µM*,4.6%
Cc1cccc(CCNC(=O)c2cc(S(=O)(=O)N3CCCC3)cn2C)c1,-6.0%,5.0%,u,u,x
Cc1ccc(CN2CC(=O)N3[C@H]4c5cc(C)ccc5OC[C@@H]4[C@H](c4ccccc4)[C@]3(C)C2=O)cc1,u,x,u,x,3.1%
COC(=O)Nc1nc(Sc2ncc(C(F)(F)F)cc2Cl)n[nH]1,-20.6%,-10.3%,-8.9%,-11.1%,5.3%
[N-]=[N+]=NC(c1ccccc1)C(NC(=O)c1cc(C(F)(F)F)cc(C(F)(F)F)c1)c1ccccc1 (stereo not given),u,x,23.1µM*,x,x
COc1ccc(O[C@H]2C=C[C@@H](c3ccccc3)O[C@@H]2CO/N=C\[C@@H](C)[C@H](OCc2ccccc2)C(C)C)cc1,x,-1.1%[10 µM],x,-1.7%[10 µM],-1.6%[21 µM]
Cc1cccnc1NCc1ccc(O)c2ncccc12,4.61µM*,2.82µM*,5.8µM*,u,9.9%
COc1ccc(CNc2ccnc(-c3ccc(N(C)C)cc3)n2)c(OC)c1,25.9µM*,3.4%,u,28.0%,x
O=C(/C=C/c1cccc([N+](=O)[O-])c1)NC(=S)Nc1ccc(CN2CCOCC2)cc1,16.4µM*,u,18.4µM*,12.6µM*,5.4%
N#Cc1cc(C#N)c(N2CCN(c3ccccn3)CC2)nc1N,u,u,22.4µM*,u,6.4%
COc1ccc(-c2cc(C(=O)Nc3cc(OC)cc(C(=O)Nc4cccc(C(F)(F)F)c4)c3)[nH]n2)cc1,2.31µM*,-5.1%,2.59µM*,14.7%,-9.5%
COC(=O)c1ccc2nc(C3CCCCC3)c(Cc3ccccc3)n2c1,16.4µM*,x,9.2µM*,x,x
COCCCNc1nc2c(c(=O)n(C)c(=O)n2C)n1Cc1cccc(OC)c1,18.4µM*,u,10.3µM*,u,5.5%
N#Cc1ccc(C(C(=O)NCc2ccccc2)n2c(=O)c(-c3cc4ccccc4[nH]3)nc3ccccc32)cc1 (stereo not given),11.6µM*,x,9.2µM*,x,x
COC(=O)C1=NNC(C(=O)c2ccco2)C1c1ccccc1 (stereo not given),u,19.8%,u,-0.5%,2.5%
Nc1nonc1C(=O)NCCNCc1ccccc1OCc1ccc(F)cc1,23.1µM*,-19.5%,16.4µM*,u,3.9%
O=C(Nc1cc(C(F)(F)F)ccc1Cl)c1cnn(-c2ccccc2)c1-n1cccc1,23.1µM*,x,23.1µM*,x,0.0%
O=C(NCC(c1ccco1)N1CCc2ccccc2C1)c1ccc([N+](=O)[O-])cc1 (stereo not given),u,x,23.1µM*,x,-0.1%
CC(=O)Nc1ccc(C(=O)CSc2nccc(=O)[nH]2)cc1,1.7%,-0.5%,-12.7%,-4.8%,0.0%
COc1cc2nc(N(CCCN(C)C)C(=O)c3ccc(S(=O)(=O)N4CCc5ccccc54)cc3)sc2cc1OC,u,x,16.4µM*,x,x
N#CCCn1c(=O)cnc2cnc(OCc3ccccc3)nc21,-3.7%,-15.0%,u,7.0%,x
CCCc1ccc(S(=O)(=O)N2CCN(C(C)C(=O)NC3CCCC3)CC2)cc1 (stereo not given),-29.9%,x,u,x,11.8%
CCc1ccc(C2CC(c3ccc(F)cc3)Nc3nc(N)nn32)cc1 (stereo not given),0.6%,-18.1%,-15.3%,23.5%,2.2%
SMILES,DT40 TDP1 CPT,VP16 counter,TDP1 cell noCPT,RORgamma inh,TDP1 inh
CCOC(=O)C1CCN(C(=O)Cn2c(=O)cc(C)c3c(C)nn(C)c32)CC1,25.9µM*,x,18.4µM*,x,0.6%
O=C(CS(=O)(=O)c1cccc2nsnc12)Nc1ccc(F)cc1F,-27.4%,x,3.1%,x,-4.7%
Cc1ccc(C(=O)c2c(NC(=O)CSc3nnc(N)s3)sc3c2CCCC3)cc1,u,-14.4%,u,20.8%,-1.2%
O=C(c1cccc(F)c1)N1CCC2(CCCN(Cc3cc(C(F)(F)F)cc(C(F)(F)F)c3)C2)CC1,-11.4%,15.1%,u,-51.3%,x
CCN1C(=O)[C@H]2[C@H]3CN=C(SCC(=O)c4ccccc4)N3[C@@](C)(C(=O)OC)[C@H]2C1=O,u,x,-9.5%,x,0.8%[56.1 µM]
COc1ccc(OC)c(CCNC(=O)c2cc3cccc4c3n2CC(C)S4)c1 (stereo not given),5.8µM*,x,5.17µM*,x,5.6%
Cc1cccc(Cn2c(NCC(C)O)nc3c2c(=O)n(C)c(=O)n3C)c1 (stereo not given),11.6µM*,u,10.3µM*,-32.0%,3.3%
O=[N+]([O-])c1ccc(O)c(/C=N/n2c(-c3ccccc3)n[nH]c2=S)c1,1.8%,u,-6.4%,u,x
CC1COCC(C)N1C1=C(Cl)C(=O)c2ccccc2C1=O (stereo not given),0.651µM*,x,1.46µM*,x,x
Cc1nc2c(OCCOc3ccc(F)cc3)cccn2c1N(C)C(=O)CCC1CCCC1,u,x,14.6µM*,x,x
CN(C)c1ccc(CNC(=O)C2CCN(C(=O)c3ccc(-n4ccc5ccccc54)s3)CC2)cc1,20.6µM*,x,20.6µM*,x,13.2%
CCOc1cc(CNC(=O)c2cc(-c3ccc(Cl)s3)nc3ccccc23)ccc1OC,u,x,u,x,-0.9%
NS(=O)(=O)c1ccc(Nc2ccc([N+](=O)[O-])c3nonc23)cc1,-24.3%,-1.5%,-17.2%,11.0%,8.8%
COC(=O)c1cc(-c2cccc(OC)c2)n[nH]1,-18.2%,17.4%,-7.9%,6.1%,3.9%
O=C(C1CCN(c2nnc(-n3cccc3)s2)CC1)N1CCCCC1,-7.8%,-26.2%,9.4%,40.4%,0.7%
CCN(CC1CCCO1)C(=O)c1cc(COc2ccccc2SC)on1 (stereo not given),16.4µM*,-15.3%,20.6µM*,-28.1%,0.7%
CC(=O)N1c2ccc(S(=O)(=O)N(C)Cc3ccccc3)cc2CC1C (stereo not given),-19.9%,0.7%,20.6µM*,23.0%,1.1%
O=C(O)CCCCCNC(=O)c1ccccc1,1.1%,1.5%,-16.4%,-0.2%,5.0%
CC(=O)N1c2ccc(S(=O)(=O)NCc3ccccc3Cl)cc2CC1C (stereo not given),u,-2.5%,7.31µM*,22.3%,1.4%
CN(CCC#N)CC(=O)Nc1ccc(S(N)(=O)=O)cc1,9.7%,0.7%,2.3%,-6.4%,-3.1%
CN(C)c1ccc(/C=C2\SC(=S)N(Nc3ncc(C(F)(F)F)cc3Cl)C2=O)cc1,8.2µM*,-0.2%,8.2µM*,-24.9%,3.1%
CCn1cc(C(=O)N2CCN(c3ccccc3)CC2)c(=O)c2cc(S(=O)(=O)N(C)C3CCCCC3)ccc21,-8.9%,x,-25.7%,x,-4.7%
